In PubChem BioAssay (Tox21):
Inconclusive results are not listed. Activity calls are given as the source filed them. Calls come from the whole dose curve; as a rule, active = well fitted cell-killing curve with a large enough effect in the repeat runs; inconclusive = weak or mixed curves, or effect the other way; inactive = flat fitted curve, though single readings scatter.

Experiment: qHTS assay to identify small molecule antagonists of the constitutive androstane receptor (CAR) signaling pathway - cell viability counter screen (AID 1224837); note: nearly all actives have a fitted effect of over 45% in size
Conditions: HepG2-CYP2B6-hCAR viability, CellTiter-Fluor, 23 h, co-treated with 50 nM CITCO; series mostly up to 92.4 µM
From the text: National Center for Advancing Translational Sciences [NCATS]
NIH Chemical Genomics Center [NCGC]
U.S. Environmental Protection Agency [EPA]
National Institutes of Environmental Health Sciences [NIEHS]
National Toxicology Program [NTP]
U.S. Food and Drug Administration [FDA]
The constitutive androstane receptor (CAR) is a nuclear receptor which regulates multiple drug metabolizing enzymes (DMEs) and transporters. Activating CAR will generally increase the transcription and subsequent translation of CYP2B6 and CYP3A4. These two DMEs represent about 50% of the drug metabolizing potential in the body. When CAR is deactivated, the metabolizing potential in the body will decrease, subsequently increasing the toxicity in the body or lowering the therapeutic potential of a pro-drug. Recently, there have also been studies performed indicating CARs role in energy metabolism and cancer therapy. Therefore, inhibiting CARs activity could have a potential effect on diabetes and cancer. Identifying environmental toxins and compounds which modulate CAR, through the use of the Tox21 10K compound collection, will be an important step in determining the toxicity and potential therapeutic effects these factors will have on the human body. To differentiate true CAR antagonists from cytotoxic substances, the assay is multiplexed with a cell viability assay.
Tox21 Assay Protocol Summary:
A double-stable (hCAR and CYP2B6-2.2kb) transfected cell line, derived from human hepatoma (HepG2) cells, was utilized for the duration of the quantitative high-throughput screens. The HepG2-CYP2B6-hCAR cells were dispensed at 2500 cells/4 uL/well in 1536-well white solid bottom plates using a Multidrop Combi. After the assay plates were incubated at 37 C/5% CO2 for 4 hrs, 23 nL of compounds at 15 concentrations (from 5-48 columns) or positive control (from 1 to 4 columns) were transferred to the assay plates using a Pintool station. One uL of CITCO (final concentration = 50 nM) was added, using a Flying Reagent Dispenser, inside each well. After a 23 hr incubation period at 37 C/5% CO2, 1 uL of CellTiter-Fluor reagent was added into each well of the assay plates using a Flying Reagent Dispenser. The fluorescence intensity in the plates was then measured using a ViewLux plate reader.
% is set by controls: 0 for no effect and ±100 for the full control effect.

| SMILES | outcome | activity change, negative = cytotoxicity |
| --- | --- | --- |
| CC(C)(C)CC(C)(C)N | inactive | – |
| C=C(C)[C@H]1CC=C(C)CC1 | inactive | – |
| CCOC(=O)Nc1ccc2c(c1)N(C(=O)CCN1CCOCC1)c1ccccc1S2 | inactive | – |
| C(=C(c1ccccc1)c1ccccc1)c1ccccc1 | inactive | – |
| O=c1[nH]c(=O)n([C@H]2O[C@H](CO)[C@@H](O)[C@@H]2O)cc1/C=C\Br | inactive | – |
| Nc1cc(C(Cl)=C(Cl)Cl)c(S(N)(=O)=O)cc1S(N)(=O)=O | inactive | – |
| CN(C)CCOC(c1ccc(Cl)cc1)c1ccccn1 (stereo not given) | inactive | – |
| CCCCOCC(C)OCC(C)O (stereo not given) | inactive | – |
| NCCN1CCNC1=O | inactive | – |
| C#CC(O)CCCCC (stereo not given) | inactive | – |
| CC(C)c1cccc(O)c1 | inactive | – |
| COc1cc(O)cc(O)c1 | inactive | – |
| O=C1CC2(CCCC2)CC(=O)N1 | inactive | – |
| COC[C@H](c1ccc(C(F)(F)F)cc1)N1CCN(C2(C)CCN(C(=O)c3c(C)ncnc3C)CC2)C[C@H]1C | inactive | – |
| CCCCCCOC(=O)c1ccccc1O | inactive | – |
| N#CC1(O)CCCCC1 | inactive | – |
| CC(=O)OC(C)(C)C | inactive | – |
| NC(=O)c1ncn([C@@H]2O[C@H](CO)[C@@H](O)[C@H]2O)c1O | inactive | – |
| O=C(O)/C=C/c1ccc(/C=C/C(=O)O)cc1 | inactive | – |
| O=C(O)CCNC(=O)c1ccc(N=Nc2ccc(O)c(C(=O)O)c2)cc1 | inactive | – |

| SMILES | outcome | activity change, negative = cytotoxicity |
| --- | --- | --- |
| CC(C)COC(=O)c1ccccc1O | inactive | – |
| CC(C)COC(=O)C(C)C | inactive | – |
| COC(=O)CCCC(=O)O | inactive | – |
| CC(C)CCCC(C)CCCC(C)CCCCC(C)CCCC(C)CCCC(C)C (stereo not given) | inactive | – |
| C=CC(=O)OCCCCCC | inactive | – |
| NC(=S)Nc1cccc2ccccc12 | – | -0.426% [at 8.39 µM] (inactive) |
| CC12CCC(CC1=O)C2(C)C (stereo not given) | inactive | – |
| Nc1nc(F)nc2c1ncn2[C@@H]1O[C@H](CO)[C@@H](O)[C@@H]1O | inactive | – |
| CC(C)(C)OC(=O)N1C[C@@H](F)C[C@H]1C(=O)O | inactive | – |
| CC/C=C\C#N | inactive | – |
| Cc1cc(C)cc(OCC2CNC(=O)O2)c1 (stereo not given) | inactive | – |
| CC(=O)N[C@@H](CCC(N)=O)C(=O)O | inactive | – |
| OCC(CO)(CO)COCC(CO)(CO)CO | inactive | – |
| COc1ccc(NC(C)=O)cc1 | inactive | – |
| Cc1onc(-c2ccccc2)c1-c1ccc(S(N)(=O)=O)cc1 | inactive | – |
| CCO[Si](C)(OCC)OCC | inactive | – |
| Cc1ccc(Nc2ccc(O)c3c2C(=O)c2ccccc2C3=O)cc1 | inactive | – |
| OCc1ccccn1 | inactive | – |
| O=C(O)c1ccccc1-c1ccc(C(F)(F)F)cc1 | inactive | – |
| C=CC(=O)N1CCOCC1 | inactive | – |
